Source: PubChem BioAssay (NCI)
Compounds without any hit were thinned out: in the full panel of roughly 83,000, 20% have a hit.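 The endpoint reported here, percent growth, reads 100 for growth as untreated, 0 for no net growth and -100 for all cells dead.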 A number with no mark means an inactive call. Active and inactive are the calls of the source. The calls were made as follows: active = growth percent below 10; inactive = the rest.

Assays:
Assay in all cases: NCI-60 one-dose screen, 48 h (100 = growth as untreated, 0 = no growth, -100 = all killed)
Settings in all cases: 10 µM unless noted
[1] = test system: T-47D breast
[2] = test system: BT-549 breast
[3] = test system: MDA-MB-435 melanoma
[4] = test system: SW-620 colon
[5] = test system: MCF7 breast
[6] = test system: HCT-116 colon
[7] = test system: HCC-2998 colon
[8] = test system: KM12 colon

SMILES	growth [1]	growth [2]	growth [3]	growth [4]	growth [5]	growth [6]	growth [7]	growth [8]
CC(=O)OC[C@]12CC[C@@H](C(=O)CBr)[C@@H]1[C@H]1CC[C@@H]3[C@@]4(C)CC[C@H](OC(C)=O)C(C)(C)[C@@H]4CC[C@@]3(C)[C@]1(C)CC2	85.3%	84%	93.3%	100%	89%	88.2%	111%	97.7%
COc1cc(/C=C\c2cc(/C=C\c3ccc(O)c(OC)c3)n(C(=O)COc3ccccc3)n2)ccc1O	12.4%	-3.68% (active)	8.84% (active)	7.35% (active)	1.3% (active)	3.68% (active)	34.8%	8.96% (active)
O=C1/C=C/[C@@H](O)[C@@H]2C[C@@H](O)C[C@H]2/C=C/CCC[C@H](CCc2cccc3ccccc23)O1	1.52% (active)	13.5%	6.06% (active)	-28% (active)	-30.8% (active)	-63.9% (active)	3.84% (active)	-37.9% (active)
CCN(c1ccccc1)S(=O)(=O)c1cc([N+](=O)[O-])ccc1Cl	26.6%	49.4%	62.3%	46.3%	52.6%	24.6%	110%	54.1%
CCCCCCNC(=O)Oc1ccc(/C(=C(\C)c2ccccc2)c2ccc(OCCCN(C)C)cc2)cc1	46.2%	85.4%	48.3%	92.4%	21.3%	47.1%	86.7%	74.3%
CCCCCN1C=C/C(=C\C(=O)N(C)c2ccccc2Br)c2ccccc21	77.3%	116%	99.4%	97%	94.3%	87.2%	102%	98.4%
COc1ccc(/C=C/c2nc(Nc3ccc(S(=O)(=O)NC(C)=O)cc3)c3ccccc3n2)cc1	67.7%	86.8%	63%	68.2%	46.7%	47.4%	82.1%	57.8%
COc1ccc(C(=O)CC#N)cc1	104%	107%	132%	107%	96.7%	106%	112%	108%
COc1ccc(CC(C)=C(c2ccc(OCCN3CCCCCC3)cc2)c2ccc(OCCN3CCCCCC3)cc2)cc1	-73.3% (active)	-75.9% (active)	-98.2% (active)	-90.5% (active)	-90.2% (active)	-55.1% (active)	-91.8% (active)	-97.4% (active)
CNC(=O)c1cncc(Cn2nc(C)c(NC(=O)c3ccc(COc4ccc(C(F)(F)F)cc4C)cc3)c2C)c1	29.7%	32.4%	66.6%	102%	37.5%	44.7%	77.8%	74.8%
COc1cc2oc(-c3cccc(C(=O)Nc4ccc(Cl)cc4)c3)cc(=O)c2c(O)c1OC	47.2%	60.1%	61%	73.6%	80.9%	39.9%	96.5%	62%
Nc1n[nH]c2cccc(C#Cc3cccc(C(=O)Nc4cc(CN5CCOCC5)cc(C(F)(F)F)c4)c3)c12	37.1%	57.9%	23.4%	30.9%	44.2%	14.1%	45%	13.1%
N#Cc1cc(-c2nc3ccccc3s2)c(=O)n(NS(=O)(=O)c2ccccc2)c1N	94.5%	98.2%	102%	100%	105%	109%	116%	103%
COCc1cnccc1NC1CCCCCC1	98.7%	119%	104%	99.3%	97.2%	100%	103%	100%
O=C1c2ccc3c4c(ccc(c24)C(=O)N1CCCNCc1ccccc1F)C(=O)N(CCCNCc1ccccc1F)C3=O	-27.9% (active)	-85.4% (active)	-74.3% (active)	-73.3% (active)	-80.5% (active)	-37.7% (active)	-93.1% (active)	-76.1% (active)
CCN(CC)c1ccc(C(=O)c2ccccc2)cc1	83.3%	109%	105%	102%	98.7%	91.3%	107%	101%

SMILES	growth [1]	growth [2]	growth [3]	growth [4]	growth [5]	growth [6]	growth [7]	growth [8]
COc1cc2c(=O)n(CCN(C)C)c3c4cc5c(cc4ccc3c2cc1OC)OCO5	-20.5% (active)	1.42% (active)	-65.4% (active)	-17.9% (active)	7.27% (active)	-7.98% (active)	-58.1% (active)	-25.2% (active)
C=C1C(=O)O[C@H]2[C@H]1CC/C(COC(=O)NCc1c[nH]c3ccc(F)cc13)=C\CC[C@@]1(C)O[C@@H]21	-58.3% (active)	-51.6% (active)	-63.5% (active)	-72.4% (active)	22.4%	-86.7% (active)	68.3%	33.5%
CNCCn1c(=O)c2cc(OC)c(OC)cc2c2ccc3cc4c(cc3c21)OCO4	6.22% (active)	-19.8% (active)	-61% (active)	-47.4% (active)	7.12% (active)	2.87% (active)	-51.6% (active)	3.17% (active)
COC(=O)/C=C1\S/C(=N\NC(=O)c2cc3ccc2/C=C\c2ccc(cc2)/C=C\3)N(c2ccccc2)C1=O	-38.2% (active)	35.5%	89.6%	7.39% (active)	23.2%	4.05% (active)	3.64% (active)	8.49% (active)
O=C(CCN1CCCC1)Nc1ccc2c(NCCCCc3ccccc3)c3ccccc3nc2c1	-27.2% (active)	56.9%	-91.2% (active)	-60.5% (active)	-75.9% (active)	-70.8% (active)	-90.9% (active)	-79.1% (active)
O=C(c1ccccc1)N1N=C(c2ccc(-n3ccc(C(F)(F)F)n3)c(F)c2)CC1c1ccc[nH]1 (stereo not drawn)	90.6%	110%	102%	108%	96.4%	105%	112%	104%
COCCCN1CC(O)=C(c2nc(-c3ccc(C)cc3)cs2)C1=N	97.5%	103%	105%	104%	360%	90.3%	112%	120%
O=S(=O)(NCCNc1nccc(-c2c(-c3cccc(O)c3)nc3occn23)n1)c1ccc(Cl)cc1	91.7%	116%	45.4%	125%	82%	87.6%	135%	91.3%
Cc1ccc(-n2nc3c(c(C#N)c2=O)CC(c2ccccc2[N+](=O)[O-])C([N+](=O)[O-])=C3O)cc1 (stereo not drawn)	65.5%	93.2%	96.7%	89.1%	55.4%	86.9%	116%	82.3%
CNC(=O)c1cccc(Cn2nc(C)c(NC(=O)c3ccc(COc4ccc(C(F)(F)F)cc4C)cc3)c2C)c1	6.16% (active)	19.7%	36.2%	77.3%	21.7%	29.2%	68.5%	61.7%
c1ccc(-c2c(-c3ccccc3)[n+](Cc3ccc4ccccc4c3)c(-c3cccc4ccccc34)n2Cc2ccc3ccccc3c2)cc1	-73.4% (active)	-63.7% (active)	-58.6% (active)	-66.1% (active)	-15% (active)	-74.4% (active)	-74.5% (active)	-77.7% (active)
COc1ccc2[nH]c(=O)c(CN3CCN(c4nccc(-c5ccc(Cl)cc5)n4)CC3)cc2c1	73.6%	91.2%	97.9%	89.5%	83.5%	86.4%	105%	90.6%
CCN(Cc1ccccc1)c1ccc(C=O)cc1	78.6%	95.1%	107%	97.9%	96%	91.3%	93.7%	106%
Nc1nc(Nc2ccccc2SSc2ccccc2Nc2nc(N)nc(-c3cccs3)n2)nc(-c2ccsc2)n1	56.2%	86%	98.1%	80.4%	68.1%	84.9%	111%	67.6%
COc1ccc(-c2nc3sccn3c2/C=C/C(=O)c2ccc3c(c2)OCO3)cc1	83.9%	81.8%	57.6%	56%	-7.62% (active)	58.4%	95.5%	54.2%
